Experimental data reported in PubChem BioAssay (NCI).
The panel holds about 79,000 compounds, 15% with a hit somewhere; the sample as a whole holds those more often. Rule as the data show it: active = growth inhibition above about 70%; inactive = the rest.

Experiments:
[1] = NCI Yeast Anticancer Drug Screen. Data for the rad50 strain (AID 155);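 also: 0% = growth of vehicle-only cultures of the same strain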; conditions: S. cerevisiae rad50 strain growth inhibition; at 50.0 µM; hits give high values
Outline: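 Relative growth inhibition (compound vs vehicle) was measured in yeast with a defined repair-gene alteration.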

[2] = NCI Yeast Anticancer Drug Screen. Data for the mec2-1 strain (AID 157); conditions: S. cerevisiae mec2-1 strain, at 50.0 µM, hits give high values
Outline: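 Growth inhibition is read against vehicle-treated controls after compound exposure of the mec2-1 yeast strain, which is defective in DNA damage repair or cell cycle control.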

[3] = NCI Yeast Anticancer Drug Screen. Data for the sgs1 mgt1 strain (AID 161);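 also: 0% = growth of cultures given vehicle only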; conditions: S. cerevisiae sgs1 mgt1 strain, at 50.0 µM, hits give high values
Outline: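 This yeast growth screen uses a strain with defined DNA-repair lesions; compound-treated growth is compared with vehicle-treated growth.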

[4] = NCI Yeast Anticancer Drug Screen. Data for the cln2 rad14 strain (AID 165);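 also: 0% = growth equal to vehicle treated cultures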; conditions: S. cerevisiae cln2 rad14 strain, at 50.0 µM, hits give high values
Outline: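 Growth inhibition, relative to vehicle-treated controls, is the read-out. The test organism is a yeast strain with defined genetic alterations, cln2 rad14.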

[5] = NCI Yeast Anticancer Drug Screen. Data for the bub3 strain (AID 167); conditions: S. cerevisiae bub3 mutant strain, at 50.0 µM, hits give high values
Outline: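 Screening used yeast with an engineered genetic alteration affecting cell cycle control. Compound-exposed cultures were compared with vehicle cultures, and reduced growth was taken as inhibition.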

[6] = NCI Yeast Anticancer Drug Screen. Data for the mlh1 rad18 strain (AID 175); conditions: S. cerevisiae mlh1 rad18 strain growth inhibition; at 50.0 µM; hits give high values
Outline: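 Cells of a genetically altered yeast strain, deficient in DNA damage repair, were treated with compound. Their growth was then compared with that of vehicle-treated cultures to give inhibition.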

Measured: growth inhibition

Cc1ccccc1NC(=O)Nc1ccccc1C
inactive: [1] -3.8% | [2] -15.3% | [3] 3.45% | [4] -23% | [5] -20.2% | [6] -11.9%

CC1(C)CN(CCO)C(C)(C)CN1CCO
inactive: [1] 13.4% | [2] 7.35% | [3] 7.2% | [4] 12.4% | [5] -27.7% | [6] -10.1%

N#CCCN(c1ccc(C=Nc2ccc(C(=O)O)cc2)cc1)S(=O)(=O)c1ccccc1
inactive: [1] -0.1% | [2] -29.6% | [3] 7.4% | [4] 5.75% | [5] 19.9% | [6] -11.1%

O=C1/C(=C/c2ccccc2)CCCC/C1=C\c1ccccc1
inactive: [1] 27.9% | [2] 31% | [3] 40.5% | [4] -1.9% | [5] 9.75% | [6] 15.9%

CC1CCCCCN1CCC(=O)c1ccccc1 (stereo unspecified)
inactive: [1] 17.9% | [2] 25.1% | [3] 17.9% | [4] 19.2% | [5] 32.6% | [6] 8.65%

CC1=NCC(=O)N1
inactive: [1] -10.2% | [2] 1.5% | [3] -1.1% | [4] -11.8% | [5] -6.1% | [6] -4%

c1ccc(CCN2CCN(CCc3ccccn3)CC2)nc1
inactive: [1] 6.25% | [2] 6% | [3] -6.95% | [4] -19.6% | [5] 3.8% | [6] 0.2%

Cc1ccccc1-[n+]1noc(N)n1
inactive: [1] 4.75% | [2] 0.45% | [3] -14.6% | [4] 3.85% | [5] -0.7% | [6] 12.6%

CC(=O)OCCSSCCOC(C)=O
inactive: [1] -4.9% | [2] -26.4% | [3] 13% | [4] 6.55% | [5] -1.9% | [6] -3.75%

O=C(Nc1ccc(C(F)(F)F)cc1[N+](=O)[O-])C(=O)C1NC(=S)NC1=O (stereo unspecified)
inactive: [1] 30.6% | [2] 12.1% | [3] 24.9% | [4] 25.4% | [5] 7.35% | [6] 27.6%

CCOCc1cnc(SC)nc1N
inactive: [1] -0.75% | [2] 7.35% | [3] -9.45% | [4] -0.25% | [5] -0.15% | [6] -14.4%

O=C(O)c1ccccc1Sc1ccc([N+](=O)[O-])cn1
inactive: [1] 33.2% | [2] 5.1% | [3] 2.15% | [4] -15.8% | [5] 6.4% | [6] 44.7%

O=C(O)c1c[nH]c2c(ccc3[nH]cc(C(=O)O)c(=O)c32)c1=O
inactive: [1] -14.1% | [2] -36.4% | [3] -33.2% | [4] -32.2% | [5] -40.7% | [6] -13.6%

O=CNc1ccc(-c2ccc(NC=O)cc2)cc1
inactive: [1] 27.6% | [2] 4.5% | [3] 7.75% | [4] 13.1% | [5] -12.8% | [6] -6.4%

N#Cc1ccccc1NC(=O)C(=O)C(C(=O)c1ccccc1F)C1OC(=O)c2ccccc21 (stereo unspecified)
inactive: [1] -1.1% | [2] -10.8% | [3] -5.25% | [4] -5.5% | [5] -16.2% | [6] -2.4%

O=C(O)COc1cc(Br)cc(Br)c1
inactive: [1] 1.4% | [2] -14.2% | [3] -7.55% | [4] 16% | [5] -3.9% | [6] -1.7%

COc1nc(NC2OC(CO)C(O)C(O)C2O)cc(=O)[nH]1 (stereo unspecified)
inactive: [1] -4.2% | [2] -7.45% | [3] 1.45% | [4] -3.15% | [5] -37.7% | [6] -6.45%

CC(=O)Nc1cccc(Cc2cccc(NC(C)=O)c2)c1
inactive: [1] 2.75% | [2] -13.3% | [3] -11.9% | [4] -43.4% | [5] -5.1% | [6] -11.6%

Cc1c(C)n2c(=O)n(-c3ccccc3)c(=O)n2c1=O
inactive: [1] -38% | [2] -27.1% | [3] -5.55% | [4] -27.2% | [5] -7.75% | [6] -1.85%

CCOC(=O)/C=C(\C)NC
inactive: [1] -27.5% | [2] -46.9% | [3] -30.9% | [4] -2.75% | [5] -47% | [6] 5.95%

Nc1ccc(C(=O)N/N=C/c2ccc(Cl)cc2Cl)cc1
inactive: [1] 27% | [2] -4.05% | [3] 11.9% | [4] 8% | [5] 13.1% | [6] -5.75%
